Compound activity (PubChem)
An excerpt weighted towards active compounds, which were near 3.8% of everything screened.
aDG glyco up – increases alpha dystroglycan glycosylation. Pro5-aDG cells, alpha-DG glycosylation AlphaScreen (IIH6); 0% Pro5, 100% B10-LARGE cell signal. activation, % at 10 µM. 0.22% of 360,000 active. AID 624168;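 active = activation of at least 8% versus controls, or a plate z-score of at least 8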;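 also: Pro5 are CHO cells carrying HIG-tagged alpha-DG that lacks glycosylation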
SUMO Mot1 rescue – blocks SUMOylation pathway, rescuing yeast Mot1-301 growth. growth rescue, % at 18.8 µM. AID 2716. 1% of 320,000 active. S. cerevisiae Mot1-301 growth rescue, ATP luminescence, 38.5C; percent above DMSO median, 100 means doubled;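 active = every valid replicate shows activation above 250% relative to neutral control wells; inactive = the rest, any valid replicate at or below 250%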;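 also: OY570 slx delta 5 strain wells were the positive control but not used for scaling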
H9c2 protect – myocardial damage modulation in H9c2 cells | H9c2 cardiomyocytes, H2O2 injury protection, ATPLite, 2 h | protection from H2O2 cell death, % at 20 µM | 0.63% of 360,000 active;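 active = compounds giving at least 50% protection of heart cells from peroxide-induced death in the single-dose screen, raw or plate-pattern-corrected value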;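 also: 0% = DMSO wells with peroxide and 100% = DMSO wells without peroxide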
FAS-TE inh – inhibitors of human fatty acid synthase thioesterase domain; P49327; recombinant FAS-TE, OMFH fluorogenic substrate, fluorescence endpoint; 0.67% of 360,000 active; inhibition, % at 15 µM; AID 602261;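 active = compounds whose normalised, plate-corrected inhibition of enzyme fluorescence in the single-dose primary screen is 50% or more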;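 also: 0% = DMSO with enzyme and 100% = substrate without enzyme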
CR mimetic SO – lowers age-related superoxide in aged yeast cells. superoxide response (% of plate mean), % at 10 µM. 0.18% of 330,000 active. S. cerevisiae aged cells, superoxide DHE fluorescence; hits give low values;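 active = superoxide response under a set limit, about three screen SD below normal, cut at about 65% in these data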;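 also: yeast aged for seven days with compound at 30 °C before DHE staining; 100% = average MFI of all compound-treated wells on the plate with controls excluded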
MPTP block – blocks calcium-induced mitochondrial swelling; isolated mouse mitochondria, Ca2+ swelling absorbance, 30 min; inhibition, % at 10 µM; 1.4% of 360,000 active; AID 602449;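 active = inhibition of 50% or more, scaled per plate between neutral and stimulator controls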;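 also: 0% = DMSO wells given calcium and 100% = 1 mM EGTA wells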
Rh123 counter – mitochondrial membrane potential, counter-screen; shares compounds with MPTP block; isolated mitochondria, Rhodamine 123 fluorescence; inhibition, % at 10 µM; 78% of 5,000 active; in the data active = inhibition above about 22%;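 also: 0% = DMSO vehicle and 100% = positive control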
MPTP abs DR – dose response confirmation of mitochondrial permeability transition pore inhibitors; shares compounds with MPTP block; isolated mitochondria swelling, absorbance; IC50, µM; 58% of 780 active; AID 651561; in the data active = IC50 below about 20 µM
MPTP counter DR – counter-screen for mitochondrial permeability transition pore inhibitors, dose response | shares compounds with MPTP block | isolated mitochondria counterscreen, fluorescence read-out | IC50, µM | 49% of 780 active; in the data active = IC50 below about 80 µM
The depositor's hits bear a star; . = no result given; + = active, no number.

SMILES | aDG glyco up | SUMO Mot1 rescue | H9c2 protect | FAS-TE inh | CR mimetic SO | MPTP block | Rh123 counter | others
CCOC(=O)Nc1ccc(N2CCOCC2)c(S(=O)(=O)N2CCOCC2)c1 | -0.1 | 6.0 | 0.9 | -4.6 | 90.4 | -0.2 | .
Cc1sc2ncnc(NCC(C)(C)N3CCOCC3)c2c1C | 5.2 | -4.9 | -34.5 | 0.2 | 106.2 | 80.2* | 84.1*
COc1ccc(C(=O)NCCc2nnc3ccc(SCC(=O)Nc4ccccc4F)nn23)cc1 | 0.9 | 10.6 | 6.0 | 8.9 | 100.6 | -0.2 | .
CCC1CCCCN1CCCNC(=O)CCNC(=O)Cn1cnc2ccccc2c1=O (stereo not given) | -0.1 | -13.3 | 0.5 | -3.4 | 102.8 | 0.9 | .
O=c1[nH]nc(Cc2ccc(-c3ccc(Cl)cc3)o2)c2ccccc12 | 1.6 | 5.0 | -11.7 | -4.9 | 124.9 | 64.5* | 19.6 | MPTP abs DR=>100;MPTP counter DR=10*
CN(c1ccccc1)S(=O)(=O)c1cccc(C(=O)NNC(=O)c2ccccc2)c1 | 0.6 | 0.9 | -19.8 | -2.6 | 102.6 | 55.5* | 37.9*
FC(F)Sc1ccc(NC(=S)NCC2CCCCC2)cc1 | 1.5 | -1.2 | -14.7 | 35.8 | 107.2 | 103.1* | 80.0*
Cc1nnc(N2C(=O)C(=O)/C(=C(/O)c3ccc4c(c3)OCCO4)C2c2ccc([N+](=O)[O-])cc2)s1 (stereo not given) | 0.0 | 8.1 | 6.3 | 4.0 | 89.1 | -2.7 | .
COc1ccc(NC(=O)c2ccc(-n3cccn3)c([N+](=O)[O-])c2)cc1 | 0.5 | 33.1 | -0.6 | 5.7 | 94.9 | -2.8 | .
CCOC(=O)N1CCN(C(=O)C2CCC(=O)N(Cc3ccccc3OC)C2)CC1 (stereo not given) | 0.2 | . | -3.0 | -9.0 | . | 1.1 | .
CC1Cc2nc(SCC(=O)N3CCN(c4ccccc4)CC3)n(CCc3ccccc3)c(=O)c2S1 (stereo not given) | -0.6 | 333.7 | 39.5 | 27.2 | 96.5 | -0.5 | .
Fc1ccc(NC(=S)Nc2cc(Cl)ccc2Cl)cc1 | -0.3 | -6.3 | -5.3 | 4.2 | 96.8 | 57.9* | 78.4*
O=S(=O)(NCCS(=O)(=O)N1CCN(c2ccc(F)cc2)CC1)c1ccc(F)cc1 | 0.2 | . | -1.2 | -2.5 | . | 0.3 | .
O=C(Nc1ccc([N+](=O)[O-])cc1)N1CCCCC1 | 0.1 | -4.6 | -6.2 | -2.7 | 91.6 | 94.2* | 92.9*
CC(C)(C)c1ccc(S(=O)(=O)N2CCC(O)(c3ccc(Cl)cc3)CC2)cc1 | 0.6 | -7.4 | -26.2 | 40.6 | 88.7 | 84.1* | 91.9*
CSc1cccc(NC(=O)/C=C/c2ccccc2)c1 | -0.2 | 163.4 | -8.4 | 20.4 | 100.9 | 51.9* | 52.8*
Cc1ccc(S(=O)(=O)c2nc(Nc3ccccc3)sc2Cl)cc1 | 0.9 | . | -21.3 | 37.6 | . | 84.9* | 84.9*
CCN(c1ccccc1)S(=O)(=O)c1cc(C(=O)Nc2ccc(F)c(F)c2)ccc1F | 3.5 | 12.4 | -20.8 | 34.9 | 108.5 | 91.4* | 81.2*
Cc1cc(NC(=O)Nc2ccc(F)c(Cl)c2)no1 | -0.2 | 6.0 | -2.5 | 2.2 | 131.9 | 51.3* | 85.4*
Cc1cnc(NC(=O)CN2CCN(c3ccccn3)CC2)s1 | -0.8 | -17.2 | 4.5 | -9.4 | 114.2 | -1.7 | .
CN1CCC(NC(=O)Nc2cccc(C(F)(F)F)c2)CC1 | -0.3 | 314.9 | 1.1 | -10.1 | 87.0 | 3.3 | .
OCC[C@H]1C[C@H](O)[C@@H](O)[C@@]2(CCc3ccccc3CO2)O1 | -0.3 | -10.1 | 5.2 | -16.4 | 87.0 | -0.7 | .
CCCCn1c(N)c(N(C(=O)CSc2nnnn2-c2ccccc2C)C2CCCC2)c(=O)[nH]c1=O | 0.0 | . | -0.1 | 0.1 | . | -0.1 | .
CC1(C)CC(=O)C=C(c2ccc(-c3ccccc3)cc2)C1=O | 0.0 | . | -26.9 | 21.9 | . | -0.9 | .
CCOc1ccc(CN(C(=O)c2cc(=O)c3cc(C)cc(C)c3o2)C2CCS(=O)(=O)C2)cc1 (stereo not given) | -0.5 | 4.8 | 9.0 | 12.7 | 92.1 | 0.6 | .
SMILES | aDG glyco up | SUMO Mot1 rescue | H9c2 protect | FAS-TE inh | CR mimetic SO | MPTP block | Rh123 counter | others
CNS(=O)(=O)c1ccc(NC(=S)Nc2ccc3c(c2)OCO3)cc1 | 0.2 | -6.3 | -6.0 | -3.3 | 98.7 | -0.9 | .
Cc1noc(C(=O)Nc2ccc(F)c(Cl)c2)c1Cl | -0.1 | 86.9 | -6.9 | -0.4 | 136.7 | 0.4 | .
C=CCc1cccc(/C=C/c2cc(=O)c3ccccc3[nH]2)c1O | 0.6 | -23.7 | 5.0 | -6.3 | 105.2 | 59.8* | 50.2*
Cc1ccc(C)c(OCC(O)CN2CCC(Cc3ccccc3)CC2)c1 (stereo not given) | 0.2 | 98.2 | -3.8 | -18.0 | 110.3 | 78.2* | 19.5 | MPTP abs DR=6.84*;MPTP counter DR=12.7*
CC(=O)N(c1nnc(-c2cccc(C)c2)s1)C1CCCC1 | 0.0 | -3.5 | -4.3 | 13.2 | 102.4 | 0.3 | .
CC(=O)Nc1c(-c2ccccc2)c2cc(Br)ccc2[nH]c1=O | 0.0 | -7.0 | 0.8 | -7.0 | 93.2 | 0.1 | .
CC1(C(=O)NCC2CCCCC2)CCN1CCc1ccccc1 (stereo not given) | 0.1 | . | -5.2 | 14.8 | . | 2.5 | .
COc1ccc2[nH]c3c(NCCC4=CCCCC4)ncnc3c2c1 | 0.4 | . | -17.4 | 2.7 | . | 94.1* | 92.8*
CCOC(=O)c1sc(NC(=O)Nc2ccccc2F)nc1C | 0.4 | 15.8 | -19.6 | -3.2 | 100.8 | 57.7* | 68.3*
Cc1ccc(S(=O)(=O)CC(=O)Nc2nc(C(C)(C)C)cs2)cc1 | 0.1 | -26.5 | -10.6 | -37.2 | 100.2 | 0.3 | .
O=C(Nc1ccc([N+](=O)[O-])cc1)C1CC1(c1ccccc1)c1ccccc1 (stereo not given) | 0.2 | -19.1 | -6.7 | 11.6 | 80.5 | 92.1* | 86.7*
N=c1c2c(-c3ccccc3)c(-c3ccccc3)n(Cc3ccco3)c2ncn1CCO | 1.0 | -10.8 | -37.2 | -5.2 | 113.3 | 80.7* | -2.9
Cc1ccc2c(c1)[C@@H]1[C@H](CO2)[C@H](c2ccccc2)[C@]2(C)C(=O)N[C@H](C)C(=O)N12 | -0.3 | -14.7 | 15.7 | -5.7 | 121.0 | -1.0 | .
N#Cc1ccccc1CSc1nnc(-c2ccncc2)o1 | 0.2 | 7.7 | -5.6 | -1.2 | 80.4 | -0.1 | .
O=[N+]([O-])c1ccc2nc(SCc3ccccc3Cl)sc2c1 | -0.1 | -11.2 | -12.7 | 29.6 | 103.7 | 97.8* | 68.1*
Cc1cc(N2O[C@H]3C=C[C@@H]2C3)no1 | -0.1 | . | 0.4 | -4.6 | 103.4 | -2.9 | .
C#Cc1ccc(NC(=O)C2(C)CCN2C(=O)c2cc(C)n(C)n2)cc1 (stereo not given) | -0.3 | . | 2.1 | -0.5 | . | -0.8 | .
N#C/C(=N\Nc1cccc(Cl)c1)C(=O)c1ccccc1 | 0.1 | . | -28.1 | 1.3 | 93.2 | 95.6* | 80.5*
CCOC(=O)N(C)C[C@@H]1OCc2cnnn2CCCC(=O)N([C@@H](C)CO)C[C@@H]1C | -0.3 | . | -10.3 | -5.1 | . | -0.4 | .
